We go through 40 molecules from PubChem BioAssay (NCI).

Compounds without any hit were thinned out: in the full panel of roughly 83,000, 20% have a hit.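 Interpretation: 100, growth as untreated; towards 0, rising growth inhibition; 0, no net growth; 0 to -100, cell death. Compounds scoring below 10 were considered active.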 A number with no mark means an inactive call. Calls of active or inactive are those of the source.

The assay concerns M14 melanoma. Description: NCI-60 one-dose screen, 48 h (100 = growth as untreated, 0 = no growth, -100 = all killed). The following applies: 10 µM. The method, then: Growth inhibition of the M14 human tumor cell line is measured as a screen for anti-cancer activity. Cells are grown in 96 well plates and exposed to the test compound for 48 hours. Compounds are tested at a single concentration, which is 10^-5 M for most compounds. The reported endpoint is percent growth (GI% or GIPRCNT), where numbers from 0 - 100% represent growth inhibition, and numbers from -100% - 0 represent cell death. For example, a value of 40 represents 60% growth inhibition. A value of 0 means no net growth occurred over the course of the experiment. A value of -40 indicates 40% of cells at the beginning of the experiment died by the end of the experiment. A value of -100 means all cells are dead at the end of the experiment.
NCI-60 Human Tumor Cell Lines Screen was performed using the standard one-dose NCI protocol, which is described in more detail at https://dtp.cancer.gov/discovery_development/nci-60/default.htm.
Compounds with GIPRCNT values below 10 were considered active. Activity score was based on GIPRCNT using the following formula: […]
Score is 0 for GIPRCNT values of 100 or above, 50 for GIPRCNT values of 0, and 100 for GIPRCNT values of -100.
For the molecule `CC(C)(C)c1ccc(S(=O)(=O)Oc2ccc(NC(=O)C3CCCCC3)cc2)cc1`, the growth is 60.1%. In the case of `CC(C)(C)c1ccc(S(=O)(=O)N[C@H]2CC[C@H]3[C@@H]4CCc5cc(O)c([N+](=O)[O-])cc5[C@H]4CC[C@]23C)cc1`, the growth is 78.5%. On to `C=C1CCC2(C#N)[C@H]3[C@H](CC[C@@H]2C)[C@@H](C)C[C@@H](CC(C)(C)NC(=O)CN2CCC2=O)[C@H]13` (stereo not given in full), for which the growth was 54.9%.

Consider `CCC(=O)OC1CCC2C3CCC(=O)OC3C(C)(CCC(=O)O)CC12C` (stereo not given), for which the growth is 25.8%. For the molecule `CCNc1nc(C(F)(F)F)nc2c1sc(=S)n2-c1ccccc1`, the growth was 108%. As for `C[C@@H](O)[C@H]1C(=O)N2C(C(=O)O)=C(SC3CN[C@H](C(=O)N(C)C)C3)[C@H](C)[C@H]12` (stereo not given in full), the growth was 100%. With `Cc1n[nH]c(C)c1N=Nc1cccc2c1C(=O)c1ccccc1C2=O`, the growth was 106%. On to `CCOC(=O)c1cc(C(=O)c2cc(OC)c(OC)c(OC)c2)n2c1ccc1c3cccnc3ccc12`, for which the growth was 31.6%. In the case of `COc1ccc(C(c2ccc(OCCN(C)C)cc2)c2cc3ccccc3c3ccccc23)cc1` (stereo not given), the growth was -72.3% (active).

Consider `Cc1ccc(C(C)C)c(O)c1NC(=O)OC(C)C`, for which the growth is 96.6%. As to `O[C@@H]1CO[C@H]2[C@@H]1OC[C@@H]2O`, the growth is 103%.

With `COc1cc2c3c(n(C4CCN(C)CC4)c(=O)c2cc1OC)-c1cc2c(cc1C3=O)OCO2`, the growth was 60.9%. The result for `C=CCNCCN1C(=O)c2ccc3c4c(ccc(c24)C1=O)C(=O)N(CCNCC=C)C3=O` reads -84.3% (active). For `Cc1ccc(C(=O)C2C(=O)C3CCC2C3)cc1` (stereo not given), the growth was 111%.

`Cc1cn(-c2cc(F)cc(NC(=O)c3ccc(C)c(Nc4nccc(-c5cccnc5)n4)c3)c2)cn1`: the growth is 60.2%. On to `COc1ccc(-c2nc(-c3nc4ccc(C)cc4[nH]3)cc3c2[nH]c2ccccc23)cc1`, for which the growth was 31.5%. On to `CC(CN(C)C)Oc1ccccc1NC1=C(Cl)C(=O)C(Nc2ccccc2OC(C)CN(C)C)=C(Cl)C1=O` (stereo not given), for which the growth was -65% (active). Take `COc1ccc(C(=O)CC(CC(=O)c2ccc(OC)cc2)c2c(C)nn(-c3ccccc3)c2Cl)cc1`: the growth is 90.5%. Take `COc1cc2cc(Oc3ccc(NC(=O)c4ccccc4)cc3)c(C)nc2cc1OC`: the growth is 121%. Take `CNS(=O)(=O)Oc1ccc(-c2ccc3occc3c2)cc1`: the growth is 113%.

Consider `COc1cc(C(=O)/C=C/c2c[nH]c3ccccc23)cc(OC)c1OC`, for which the growth is 8.91% (active).

Consider `CC(C)(C)OC(=O)CC(S(=O)(=O)c1ccccc1)S(=O)(=O)c1ccccc1`, for which the growth is 116%.

For `COc1cc(-c2nn(-c3cccc(NC(=O)NCCNC(=O)c4ccccc4)c3)cc2-c2ccncc2)ccc1Cl`, the growth is -5.48% (active).

As to `CC1C(=NC(=O)c2cnccn2)C(C)C(c2ccc(Cl)cc2)NC1c1ccncc1` (stereo not given), the growth was 91.9%. Regarding `COc1ccc2nc3cc(Cl)ccc3c(N)c2c1`, the growth is -95.6% (active). Consider `N#Cc1c(-c2ccc(Cl)cc2)n(O)c2ccccc12`, for which the growth was 13.5%. The result for `CC(=O)COc1ccc(Cl)cc1Cl` reads 110%; that for `Cc1ccc(N=Nc2ccccc2)cc1`, 90.9%; that for `CC[C@@H](C(=O)[C@@H](C)[C@@H](O)[C@H](C)[C@@H]1O[C@@H]([C@@H](CC)C(=O)N(CC)CC)CC[C@@H]1C)C1O[C@]2(C=CC(=O)[C@]3(CC[C@@](C)([C@H]4CC[C@](O)(CC)[C@H](C)O4)O3)O2)[C@H](C)C[C@@H]1C` (stereo not given in full), 13.6%. Regarding `CC(CN(C)C)Oc1ccc(OC(C)CN(C)C)c2c1C(=O)c1ccccc1C2=O` (stereo not given), the growth was 56.6%.

With `CCOC(=O)c1sc2ncnc(Nc3ccc4c(cnn4C(=O)Nc4ccccc4)c3)c2c1C`, the growth was 63.7%. The figure for `COc1ccc(-c2nn(-c3cccc(Cl)c3)cc2C=C(C#N)C#N)cc1` is -18% (active).

In the case of `CCOC(=O)N/N=C/c1ccc(OC)c(OC)c1`, the growth was 113%.

For the molecule `C=CCN(CC=C)C(=O)[C@H](CC)[C@@H]1CC[C@@H](C)[C@@H]([C@H](C)[C@@H](O)[C@@H](C)C(=O)[C@H](CC)C2O[C@]3(C=CC(=O)[C@]4(CC[C@@](C)([C@H]5CC[C@](O)(CC)[C@H](C)O5)O4)O3)[C@H](C)C[C@@H]2C)O1` (stereo not given in full), the growth is 17.3%. The figure for `O=C(CI)OCC(COC(=O)CI)OC(=O)CI` is 83.2%; for `NC1=CC(=O)C(=O)c2cccnc21` it is 32.1%; for `COc1cc(-c2nn(-c3cccc(NC(=O)CCNc4ccc(N5CCOCC5)cc4)c3)cc2-c2ccncc2)ccc1Cl` it is 2.71% (active). For `COc1cc(-c2ccc(N=Nc3ccc4c(S(=O)(=O)O)ccc(N)c4c3O)c(OC)c2)ccc1N=Nc1ccc2c(S(=O)(=O)O)ccc(N)c2c1O`, the growth was 107%. As for `N#CC1=CC2CN(Cc3ccccc3)C1C1C(=O)N(c3ccccc3)C(=O)C21` (stereo not given), the growth is 86.4%. `O=C(CCCSc1nc(-c2ccc(Cl)cc2)cc(-c2ccc(Cl)cc2)n1)NO`: the growth is -15.5% (active).
